Source: the supplement of paper PMC6555819

Key:
Experiment in all cases: PBM binding z-score (relative to random genomic background probes); higher = stronger binding; sequences stand for … in GC…GCGATTGACAGCGTAGAATGAAGG
[1] = test system: PPARg:RXRa DBDmut IVT, anti-RXR (DBD mutation: RXRa K156A/R161A, NR concentration 270 nM, RXRa partner concentration 90 nM)
Summary of the method: (§1)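 Scanned fluorescence from custom Agilent 4×180K protein-binding microarrays was regression-normalized. Binding z-scores use random background probes as reference. Ligand-free nuclear receptor dimers were incubated on the arrays for 1 h and detected with antibodies against each partner (one per run).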

[2] = test system: PPARg:RXRa IVT, anti-PPARg (NR concentration 270 nM, RXRa partner concentration 90 nM)
Summary of the method: as §1

[3] = test system: PPARg DBDmut:RXRa IVT, anti-PPARg (DBD mutation: PPARg1 K132A/R137A, NR concentration 270 nM, RXRa partner concentration 90 nM)
Summary of the method: as §1

[4] = test system: PPARg DBDmut IVT, anti-PPARg (DBD mutation: PPARg1 K132A/R137A, NR concentration 270 nM)
Summary of the method: as §1

[5] = test system: PPARg homodimer (NR concentration 180 nM)
Summary of the method: as §1

[6] = test system: PXR:RXRa (NR concentration 270 nM, RXRa partner concentration 90 nM)
Summary of the method: as §1

[7] = test system: PXR homodimer (NR concentration 270 nM)
Summary of the method: as §1

[8] = test system: RARa:RXR (NR concentration 270 nM, RXRa partner concentration 90 nM)
Summary of the method: as §1

[9] = test system: RARa homodimer (NR concentration 270 nM)
Summary of the method: as §1

[10] = test system: RARb:RXRa (NR concentration 270 nM, RXRa partner concentration 90 nM)
Summary of the method: as §1

[11] = test system: RARb homodimer (NR concentration 270 nM)
Summary of the method: as §1

[12] = test system: RARg:RXRa (NR concentration 270 nM, RXRa partner concentration 90 nM)
Summary of the method: as §1

[13] = test system: RARg homodimer (NR concentration 270 nM)
Summary of the method: as §1

[14] = test system: RXRa DBDmut IVT, anti-RXR (DBD mutation: RXRa K156A/R161A, NR concentration 90 nM)
Summary of the method: as §1

[15] = test system: RXRa homodimer (NR concentration 180 nM)
Summary of the method: as §1

[16] = test system: THRa:RXRa (NR concentration 90 nM, RXRa partner concentration 90 nM)
Summary of the method: as §1

[17] = test system: THRa homodimer (NR concentration 90 nM)
Summary of the method: as §1

[18] = test system: VDR homodimer (NR concentration 270 nM)
Summary of the method: as §1

Sequence	PBM binding z-score [1]	PBM binding z-score [2]	PBM binding z-score [3]	PBM binding z-score [4]	PBM binding z-score [5]	PBM binding z-score [6]	PBM binding z-score [7]	PBM binding z-score [8]	PBM binding z-score [9]	PBM binding z-score [10]	PBM binding z-score [11]	PBM binding z-score [12]	PBM binding z-score [13]	PBM binding z-score [14]	PBM binding z-score [15]	PBM binding z-score [16]	PBM binding z-score [17]	PBM binding z-score [18]
ACTTACGGGTCAACGAGATTATAGCACGCGTATA	3.56	4.11	1.69	2.1	2.79	3.31	0.376	4.37	1.47	4.23	2.96	5.12	4.89	2.05	5.72	2.67	0.499	1.35
TCTTGTAGATCTATAGAGGTTAAGAAAGTGCGCT	1.2	0.683	0.144	0.174	0.213	2.66	-0.0488	1.63	0.178	0.906	1.12	0.795	0.399	0.575	1.43	1.35	-0.418	0.121
TGACCAAGGTGAAAGGTCGTTGATGCACGCCTTG	2.01	4.8	0.518	-0.282	1.58	3.75	-0.00693	5.22	-0.166	3.03	2.49	4.18	2.09	0.0698	5.72	3.35	0.487	1.31
CCGACTGGGGCATAGGGTTACCATAAGCCAGCCC	2.48	3.41	-0.334	-1.39	0.589	0.141	-0.597	0.817	-1.05	1.25	0.968	1.34	0.885	-1.32	1.21	0.957	-0.244	-1.05
CGTCAAAGTTTAACTAAGGTAACGTAAAGCACGC	0.271	1.32	0.6	1.17	0.901	1.45	0.928	1.55	0.858	2.44	1.7	1.51	1.92	1.68	0.784	4.66	1.99	0.79
TCTGCTAGGTCAGTGGGTCAGCTAACGAGCTGCC	4.42	5.76	0.364	-0.282	1.24	0.857	-0.958	2.11	-0.00938	3.77	3.84	3.92	4.5	0.404	2.23	1.94	0.337	-0.31
ACAGACAGGTGATGAAGGCAACTCAGGCTATCAT	-0.272	-0.316	0.175	-1.07	-0.119	-0.469	-0.142	0.0224	0.0844	0.0179	-0.412	0.106	0.345	-0.405	0.152	0.815	-0.588	-0.37
TCTCGGAGGACACGAGGGTCAGAGCTTTCCAGAG	1.25	0.292	-0.358	-0.909	0.294	0.835	-0.16	1.46	-0.665	2.38	2.81	2.58	2.96	0.569	1.33	2.48	0.409	0.685
CGAACTAGGTCACGAAAGGTCAAAGTCGAATGAC	8.45	8.7	0.767	1.32	5.63	7.14	3.35	7.72	2.82	5.68	6.05	7.91	8.67	2.37	8.55	5.01	2.52	3.39
CTCGAAAGGTCTTGCTCAGGTGAGTATACCAAAC	0.411	0.795	0.193	-0.313	0.433	0.314	-0.568	0.971	-0.363	1.75	1.29	1.52	1.33	0.0538	0.775	2.67	0.893	-0.0365
TCATATAGGTAAAAGGGGAAAGTCGGTGTGGTAA	4.82	3.69	1.31	1.21	1.73	0.624	0.862	1.17	2.27	0.958	0.789	0.447	0.236	1.95	1.19	0.512	0.383	0.386
TCATATAGGTAAAGGTGAAAATCGAACGATATGA	3.76	4.08	1.54	1.02	0.818	0.873	0.241	1.5	0.976	1.73	0.939	1.56	1.28	0.781	1.98	0.991	-0.415	-0.256
TCTGCTAGGTCAACGATAGTCAGCTAATCTGCTA	4.19	4.2	0.616	0.703	0.481	1.31	-0.482	1.98	-0.872	3.99	2.84	3.9	4.6	0.919	2.63	2.67	0.277	-0.234
CCTAGTTGATCAAGGTCACACACGCTATAGGTAC	2.26	3.44	1.49	1.07	3.39	4.28	3.62	4.24	2.05	3.95	4.44	4.24	4.06	2.8	4.2	4.25	4.11	4.32
TCTAGTTGGACACGGAGGTCACACACGACGGGTA	1.98	2.33	0.713	0.0839	2.38	4.16	1.05	4.39	1.25	3.45	4.2	3.95	3.96	0.997	4.47	3.6	2.32	2.67
